Screening results: PubChem BioAssay, National Center for Advancing Translational Sciences (NCATS)
SW480 rereplic – A quantitative high throughput screen for small molecules that induce DNA re-replication in SW480 colon adenocarcinoma cells | SW480 DNA re-replication, Hoechst DNA content imaging, 48 h | Potency, µM (top dose mostly 46.1 µM), inactives show top-dose re-replication activation, most hits filed as activators | actives 1.8% (n = 340,000) | AID 624297, 2012; note: potency is the fitted concentration of half-maximal effect; % of control where 0% means no effect; nearly all actives have a fitted effect of over 55% in size
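Quantitative HTS format with DMSO vehicle controls; 48 hr drug incubation at 37 C, then 40 min Hoechst staining and scanning imager measurement at 405 nm excitation.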
Gal4-VP16 FLuc – VP16 counterscreen qHTS for inhibitors of ROR gamma transcriptional activity; actives 3.5% (n = 310,000); AID 2546, 2010; Drosophila S2 Gal4-VP16 UAS-luciferase, luminescence, 20 h; Potency, µM (series often up to 53.6 µM), without a hit: at the top dose activity, negative = inhibition, most hits filed as inhibitors;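 note: Gal4-VP16 expression switched on by copper sulfate through the metallothionein promoter; potency is the fitted concentration of half-maximal effect; % is set by controls: 0 for no effect and ±100 for the full control effect; nearly all actives have a fitted effect of over 50% in size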
MCF10A rerep – A quantitative high throughput screen for small molecules that induce DNA re-replication in MCF 10a normal breast cells. Potency, µM (series often up to 46.1 µM), inactives show at the highest dose activity, positive = re-replication, actives largely listed as activators. actives 2.9% (n = 350,000). MCF 10A DNA re-replication, Hoechst nuclear intensity, 48 h. AID 624296, 2012; note: potency is the fitted concentration of half-maximal effect; % of control where 0% means no effect; nearly all actives have a fitted effect of over 50% in size
Giardia kill – Small Molecules that selectively kill Giardia lamblia: qHTS | Giardia lamblia trophozoite viability | activity change, % at 7.66 µM, hits read low | actives 0.15% (n = 340,000); in the data active = activity change below about -80%; inconclusive = between about -30% and that limit;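 note: parasites exposed to compound for two days anaerobically before the ATP read; % is set by controls: 0 for no effect and ±100 for the full control effect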
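Each well holds 100 Giardia trophozoites and compound. After two days (48 hrs) at 37 deg C in anaerobic conditions, ATP is quantified by luminescence.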
BCR signal inh – qHTS Assay to Find Inhibitors of Chronic Active B-Cell Receptor Signaling; ABC-DLBCL IkBa-CBG/CBR reporter, luminescence ratio, 4 h; Potency, µM (doses to about 46.1 µM), inactives show at the top dose activity change, negative = inhibition, usual class: inhibitors; actives 0.05% (n = 340,000); active = well fitted inhibition curve with a large enough effect in the signal ratio, with a control signal flat, not every such curve was filed as active; inconclusive = small, poorly fitted or top-dose-only effect, or effect the other way, or a change in a side signal; the % refers to the signal ratio;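 note: potency is the fitted concentration of half-maximal effect; plate controls were basal doxycycline-induced cells for no effect and cells given 10 µM MG132 for full effect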
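Concentration-response series (up to 46 uM) were applied to TMD8 dual-reporter cells for 4 h at 37C with doxycycline. Green/red ratio, after filter-overlap correction, defined %Activity; red signal alone was normalised to basal cells and zero luminescence.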
RORg inh – qHTS for inhibitors of ROR gamma transcriptional activity; Nuclear receptor ROR-gamma (Mus musculus), P51450; Drosophila S2 Gal4-RORgamma UAS-luciferase reporter, 20 h; Potency, µM (doses to about 53.6 µM), inactives show at the highest dose activity change, negative = inhibition, hits mostly inhibitors; actives 5.4% (n = 310,000); AID 2551, 2010; note: potency is the fitted concentration of half-maximal effect; % is set by controls: 0 for no effect and ±100 for the full control effect; nearly all actives have a fitted effect of over 60% in size
Target sequence (P51450 whole entry, looked up, the tested form may be a part): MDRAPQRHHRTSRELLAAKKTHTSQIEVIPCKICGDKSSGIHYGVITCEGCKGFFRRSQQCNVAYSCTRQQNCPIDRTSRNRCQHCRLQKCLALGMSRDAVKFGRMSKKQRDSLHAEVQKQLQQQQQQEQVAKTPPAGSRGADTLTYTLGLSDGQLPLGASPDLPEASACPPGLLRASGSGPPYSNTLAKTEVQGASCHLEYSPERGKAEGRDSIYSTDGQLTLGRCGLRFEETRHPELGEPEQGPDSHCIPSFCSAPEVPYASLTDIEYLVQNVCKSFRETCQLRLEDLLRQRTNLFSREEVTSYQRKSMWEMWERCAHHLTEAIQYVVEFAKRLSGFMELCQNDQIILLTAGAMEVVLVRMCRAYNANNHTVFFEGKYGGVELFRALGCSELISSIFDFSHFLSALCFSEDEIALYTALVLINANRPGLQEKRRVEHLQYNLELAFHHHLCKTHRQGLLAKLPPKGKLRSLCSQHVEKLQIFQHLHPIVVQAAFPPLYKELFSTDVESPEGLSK
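Drosophila S2 cells stably expressing Gal4-DBD/mouse RORγ fusion under metallothionein promoter plus UAS-luciferase; compound 1 h, then 700 uM CuSO4 induction for 20 h at ambient temperature; inhibition read as reduced luminescence.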
* marks the source's active call; other numbers are inactive results; ? = inconclusive; . = no result given; [ ] = another dose, or the depositor's remark. Hits are enriched below; roughly 8.3% of the tested compounds scored in any of these assays. Unless noted, calls come from the whole dose curve; as a rule, active = well fitted curve in the direction sought with a large enough effect; inconclusive = small, poorly fitted or top-dose-only effect, or another doubt; inactive = no such curve, though single readings can be large; an effect the other way counts as inactive or inconclusive.

SMILES	SW480 rereplic	Gal4-VP16 FLuc	MCF10A rerep	Giardia kill	BCR signal inh	RORg inh
O=C(Nn1c(=O)[nH]c2ccsc2c1=O)c1ccccc1	-4%	2%	0%	5	11%	-1%
Cc1cc(=O)[nH]c(SCC(=O)Nc2nc3ccccc3s2)n1	?	6%	0.58µM*	?	?	?
Cc1ccc(-c2cc(C(=O)N/N=C/c3ccoc3)c3ccccc3n2)cc1	?	10µM*	?	-24	?	7.1µM*
O=S(=O)(Nc1ccccn1)c1ccc(C(F)(F)F)cc1Cl	21µM*	3%	?	19	5%	7%
O=C(Nc1cccc(NC(=O)c2cc([N+](=O)[O-])ccc2Cl)n1)c1cc([N+](=O)[O-])ccc1Cl	?	.	6.5µM*	-26	.	.
C=CCN1C(=O)C(=O)N(CC(=O)c2ccc3c(c2)CCCC3)C1=O	11%	.	20%	7	?	.
CC(=O)c1c(O)c2ccccc2n(C)c1=O	-2%	-2%	-2%	-3	-4%	-34%
CCCC[C@H]1CCCO[C@@](C(=O)NCc2ccccc2)(C(F)(F)F)C1	.	3%	.	36	.	1%
CCOc1ccc(CC(=O)NCc2ccc3c(c2)CCN3C(=O)c2ccc(F)cc2)cc1OCC	.	.	.	.	1%	.
S=C1NC2(CCCCCC2)N=C1c1ccccc1	-39%	?	-2%	-13	10%	2µM*
O=C(N/N=C/c1ccc(Br)s1)c1cccnc1	-5%	16µM*	-2%	-13	?	1.3µM*
CN(C(=O)c1cccc(NC(=O)c2ccccc2)c1)C1CCCCC1	-2%	-15%	1%	-5	3%	23%
COCCn1c(=S)[nH]c2ncccc2c1=O	-12%	-20%	5%	3	-2%	-22%
Cc1ccc(Cn2c(C(C)Nc3nc(-c4ccc(Cl)cc4)cs3)nc3cc(C(=O)NCCCO)ccc32)cc1 (stereo not drawn)	?	.	?	-18	.	.
Cc1ccc(CNc2nc3ccccc3n2C)o1	0%	9%	0%	14	0%	-32%
CCn1c(Nc2ccccc2Cl)nc2ccccc21	-2%	-1%	-3%	-22	2%	-20%
COc1ccc(CCC(=O)N2CCCC(Nc3ccc(C)c(C)c3)C2)cc1OC (stereo not drawn)	-8%	-29%	13%	5	3%	27%
C=Cc1ccc(Cn2nc(-c3ccc(C)cc3)ccc2=O)cc1	16µM*	-5%	?	-1	-6%	1%
Cc1nc2sc(C(c3ccco3)N3CCN(c4ccc(F)cc4)CC3)c(O)n2n1 (stereo not drawn)	5%	-21%	1%	2	-4%	-13%
CCOC(=O)c1sc2nc(C)cc(C)c2c1N	?	.	18µM*	14	0%	2%[0.365 µM]
COc1ccc(CN2CCN(C3CCSCC3)CC2CCO)c(C)c1C (stereo not drawn)	5%	6%	?	7	6%	-7%
COC(=O)N1CCC2(CC1)CCN(c1ncccn1)CC2	.	13%	.	.	.	-2%
O=C(NCCC1=CCCCC1)c1cccc(S(=O)(=O)N2CCCCC2)c1	?	.	?	-1	1%	.
Cc1nn2c(NCCCN(C)C)c3c(nc2c1-c1ccccc1)CCC3	-8%	-20%	3%	-20	4%	11µM*
CCOc1ccc(-n2c(-c3ccc(OC)cc3)c[n+]3c2CCCCC3)cc1	?	2µM*	-4%	-3	1%	11µM*
SMILES	SW480 rereplic	Gal4-VP16 FLuc	MCF10A rerep	Giardia kill	BCR signal inh	RORg inh
Cc1nc(NC(=O)c2cnccn2)ccc1Br	1%	-7%	3%	-9	1µM*	-42%
CC(=O)N1c2ccc(S(=O)(=O)N3CCCC3C(=O)NCc3ccccc3Cl)cc2CC1C (stereo not drawn)	?	-5%	22%	3	-1%	6.3µM*
O=C(CSc1ncn[nH]1)NCc1ccccc1Cl	-11%	0%	3%	-6	-20%	44%
COC1=C(Nc2ccc(OC)cc2)C(=O)c2ccccc2C1=O	23µM*	-3%	?	15	4%	5%
CCCC(=O)OC/C(O)=C(\C#N)c1nc2ccccc2[nH]1	4%	?	-6%	-4	?	4µM*
C=CCNC(=S)NNC(=O)c1ccc(Br)cc1	-8%	?	-2%	15	?	-25%
O=C(c1cccc(Cl)c1)N1CCC(=O)N(C(COCc2cccc(Cl)c2)Cc2ccccc2)CC1 (stereo not drawn)	?	0%	?	2	-5%	?
COc1ccc(CNC(=O)C2CC(c3cccc(OC)c3)=NO2)cc1 (stereo not drawn)	0%	-13%	2.8µM*	-11	?	?
COc1cccc(C2c3cc4c(cc3OC(N3CCOCC3)C2C)OCO4)c1O (stereo not drawn)	?	.	?	-6	.	.
CCOc1cc(NC(=O)c2cccs2)c(OCC)cc1NC(=O)c1ccccn1	?	-1%	8.2µM*	-5	6%	-9%
COC(=O)CN1C(c2ccccc2O)Nc2ccc(Br)cc2C1c1ccccc1 (stereo not drawn)	0%	0%	-1%	-9	-2%	-36%
CC(C)CC(=O)NC(=S)NNC(=O)c1ccc([N+](=O)[O-])cc1	26%	5.6µM*	24%	?	1%	4µM*
COc1ccc(-c2cnc3c(c2)CCC3(C#N)C#N)cc1	3.3µM*	3%	4.1µM*	14	?	?
CCOC(=O)C(CCCOc1ccc(C(C)CC)cc1)C(=O)OCC (stereo not drawn)	7%	?	?	14	0%	2.8µM*
CCCCC[n+]1ccn(C2=C([O-])c3ccccc3C(=O)/C2=N\S(=O)(=O)c2ccc(Cl)cc2)c1	-1%	4%	8%	8	4%	-25%
Cc1cc(C)c(NC(=O)COC(=O)Cc2cccs2)c(C)c1	-12%	.	-27%	-3	1%	.
Cc1cccc(NC(=O)CNC(=O)Cn2ncc(Cl)c(Cl)c2=O)c1C	8.2µM*	.	5.2µM*	2	?	.
O=C(Nc1nccs1)C1Cc2ccccc2CN1S(=O)(=O)c1ccc(F)cc1 (stereo not drawn)	4.1µM*	-11%	425%[0.0737 µM]	-13	-15%	?
